TDP1 cell noCPT – qHTS for Inhibitors of human tyrosyl-DNA phosphodiesterase 1 (TDP1): qHTS in cells in absence of CPT; DT40 Tdp1-/- hTDP1 cells, no CPT, ATP luminescence, 48 h; Potency, µM (top dose mostly 46.2 µM), for inactives: top-dose activity change, negative = growth inhibition, actives largely listed as inhibitors; 420,000 tested, 15% active; note: potency is the fitted concentration of half-maximal effect; % is set by controls: 0 for no effect and ±100 for the full control effect; nearly all actives have a fitted effect of over 55% in size
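Camptothecin absent (DMSO only). Human TDP1-complemented DT40 knockout cells, 400 cells/well, 37 °C for minimum 48 hr; ATP measured via CellTiter-Glo, 30 min dark incubation, luminescence.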
IL1B secr inh – inhibitors of inflammasome signaling (IL-1 beta secretion) | THP-1 LPS/ATP IL-1B secretion, AlphaLISA, 16 h; stronger effect = lower value | activity change, % at 57.5 µM | 360,000 tested, 4.7% active | AID 743279; in the data active = activity change below about -50%; inconclusive = mostly about -30% to -49%; note: % is set by controls: 0 for no effect and ±100 for the full control effect
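THP-1 cells pretreated 1 hr with compounds (up to 57.5 uM final), then stimulated with LPS (250 ng/mL final) plus ATP (1.25 mM final); secreted IL-1B measured by AlphaLISA after 16 hr, decreased signal indicating inhibition.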
TGFb SMAD3 inh – TGF-b pathway inhibition. 410,000 tested, 1.2% active. HepG2 CAGA-GFP TGF-b/SMAD3 reporter, GFP fluorescence, 18 h; TGF-beta stimulated, 500 pg/mL final. Potency, µM (titrated, usually from 46.1 µM), for the others: at the highest dose activity, negative = inhibition, most hits filed as inhibitors; note: potency is the fitted concentration of half-maximal effect; % is set by controls: 0 for no effect and ±100 for the full control effect; nearly all actives have a fitted effect of over 65% in size
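Per well, imaged GFP fluorescence of HEPG2 CAGA-GFP cells gives the signal; cells get compound, then TGF-beta (500 pg/mL final), 18 h at 37 degrees C; %Activity versus -TGF-beta and +DMSO controls.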
TDP1 block – TDP1 (human) enzyme inhibition. Q9NUW8. recombinant TDP1, AlphaScreen DNA substrate cleavage. Potency, µM (highest dose often 130 µM), for inactives: at the top dose activity change, negative = inhibition, usual class: inhibitors. AID 485290. 350,000 tested, 0.28% active; note: potency is the fitted concentration of half-maximal effect; % is set by controls: 0 for no effect and ±100 for the full control effect; nearly all actives have a fitted effect of over 40% in size
Target sequence (Q9NUW8 whole entry, looked up): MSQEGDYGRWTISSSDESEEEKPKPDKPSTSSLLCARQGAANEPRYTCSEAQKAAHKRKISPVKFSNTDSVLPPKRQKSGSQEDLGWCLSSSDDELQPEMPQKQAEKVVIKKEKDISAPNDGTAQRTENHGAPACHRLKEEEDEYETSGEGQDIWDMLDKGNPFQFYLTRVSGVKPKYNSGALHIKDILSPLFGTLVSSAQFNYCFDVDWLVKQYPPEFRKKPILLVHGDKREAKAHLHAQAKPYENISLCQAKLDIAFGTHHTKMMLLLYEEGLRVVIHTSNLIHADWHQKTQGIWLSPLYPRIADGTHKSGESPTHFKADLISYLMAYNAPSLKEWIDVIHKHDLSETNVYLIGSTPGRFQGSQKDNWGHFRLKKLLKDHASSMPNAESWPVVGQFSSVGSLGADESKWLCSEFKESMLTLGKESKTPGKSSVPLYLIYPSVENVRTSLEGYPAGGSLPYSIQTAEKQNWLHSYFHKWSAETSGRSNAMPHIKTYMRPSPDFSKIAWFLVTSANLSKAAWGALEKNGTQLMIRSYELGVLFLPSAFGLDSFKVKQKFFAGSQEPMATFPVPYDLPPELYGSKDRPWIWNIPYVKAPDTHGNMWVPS
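AlphaScreen read-out: signal falls as enzyme removes the 3' tyrosine-FITC from a 5'-biotinylated DNA oligo (15 nM, 5 min, RT). Enzyme was E. coli-made recombinant Tdp1 at 1 nM, exposed to compound for 15 min beforehand; beads 10 ug/ml, 10 min.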
HepG2 tox-1 – counter-screen for TGF-b inhibitors: cytotoxicity in HepG2 cells; HepG2 CAGA-GFP viability, ATP luminescence, 18 h; Potency, µM (highest dose often 46.1 µM), without a hit: top-dose activity change, negative = cytotoxicity, usual class: cytotoxic; 410,000 tested, 0.76% active; AID 588856; note: potency is the fitted concentration of half-maximal effect
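CellTiter-Glo luminescence gave cytotoxicity after 18 hours at 37 degrees C. The cells were HepG2 CAGA-GFP in 1% FBS DMEM, stimulated with 500 pg/mL TGF-beta after compound addition. %Activity was normalised to no-cell wells (complete cell-killing) and DMSO (no toxicity), and curves were fitted and classified.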
DT40 TDP1 CPT – growth inhibition of DT40 Tdp1-/-;hTDP1 cells with camptothecin (screen for TDP1 inhibitors) | Potency, µM (top dose mostly 46.2 µM), for inactives: at the top dose activity change, negative = growth inhibition, actives largely listed as inhibitors | chicken DT40 Tdp1-/-;hTDP1 cells + 20 nM CPT, ATP luminescence, 48 h | 420,000 tested, 12% active; note: potency is the fitted concentration of half-maximal effect; % is set by controls: 0 for no effect and ±100 for the full control effect; nearly all actives have a fitted effect of over 55% in size
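Chicken DT40 Tdp1-/- cells stably complemented with human TDP1 were seeded at 400 cells/well in medium containing 20 nM camptothecin, exposed to pin-transferred compounds, and grown at 37 °C for at least 48 hr. Viability was read as ATP luminescence.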
TGFb confirm – confirmation of TGF-b signaling inhibitors in HepG2 reporter cells; Potency, µM (series often up to 46.1 µM), for inactives: top-dose activity, negative = inhibition, most hits filed as inhibitors; shares compounds with TGFb SMAD3 inh; HepG2 CAGA-GFP TGF-b reporter, GFP fluorescence, 18 h; cells stimulated with TGF-beta, 500 pg/mL; 1,600 tested, 63% active; AID 720534; note: potency is the fitted concentration of half-maximal effect; % is set by controls: 0 for no effect and ±100 for the full control effect; nearly all actives have a fitted effect of over 65% in size
HepG2 tox-2 – HepG2 cytotoxicity, TGF-b inhibitor counterscreen | shares compounds with TGFb SMAD3 inh | HepG2 CAGA-GFP viability, ATP luminescence, 18 h; cells stimulated with TGF-beta, 500 pg/mL | Potency, µM (titrated, usually from 46.1 µM), for inactives: top-dose activity, negative = cytotoxicity, most hits filed as inhibitors | 1,600 tested, 27% active | AID 720535; note: potency is the fitted concentration of half-maximal effect; % is set by controls: 0 for no effect and ±100 for the full control effect; nearly all actives have a fitted effect of over 70% in size
CCL64 TGFb inh – orthogonal confirmation of TGF-b inhibitors in CCL64 cells. 1,600 tested, 41% active. Potency, µM (doses to about 46.1 µM), for inactives: top-dose activity, negative = inhibition, most hits filed as inhibitors. CCL64 CAGA-GFP reporter, TGF-b stimulated, GFP fluorescence, 18 h. shares compounds with TGFb SMAD3 inh; note: potency is the fitted concentration of half-maximal effect; nearly all actives have a fitted effect of over 65% in size
COP TGFb inh – validation of TGF-b inhibitors in HepG2 COP promoter reporter; shares compounds with TGFb SMAD3 inh; Potency, µM (series often up to 46.1 µM), without a hit: at the highest dose activity, negative = inhibition, usual class: inhibitors; HepG2 COP-GFP TGF-b reporter, GFP fluorescence, 18 h; cells stimulated by added recombinant TGF-beta; 1,600 tested, 3% active; note: potency is the fitted concentration of half-maximal effect; nearly all actives have a fitted effect of over 70% in size
The depositor's hits bear a star; ? = inconclusive; . = no result shown; [ ] = another dose, or the depositor's remark. Compounds with a hit are over-represented: about 19% of the library has one in this group of screens. Unless noted, calls come from the whole dose curve; as a rule, active = well fitted curve in the direction sought with a large enough effect; inconclusive = small, poorly fitted or top-dose-only effect, or another doubt; inactive = no such curve, though single readings can be large; an effect the other way counts as inactive or inconclusive.

SMILES	TDP1 cell noCPT	IL1B secr inh	TGFb SMAD3 inh	TDP1 block	HepG2 tox-1	DT40 TDP1 CPT	TGFb confirm	HepG2 tox-2	CCL64 TGFb inh	COP TGFb inh
CC(=O)N[C@H]1CSSC[C@@H](C(=O)N2CCC[C@H]2C(=O)N2CCC[C@H]2C(=O)N[C@@H](CCCCN)C(=O)N[C@@H](CC(=O)O)C(N)=O)NC(=O)CNC(=O)[C@H](Cc2c[nH]c3ccccc23)NC(=O)[C@H](CCCNC(=N)N)NC(=O)[C@@H](Cc2ccc3ccccc3c2)NC(=O)[C@H](Cc2cnc[nH]2)NC(=O)[C@H](CCC(=O)O)NC1=O	.	.	.	17.4%	.	.	.	.	.	.
COc1ccc(NC(=O)CNC(c2ccccc2)c2ccccc2)cc1Cl	?	-18.5	11.2µM*	.	-28.9%	?	?	-10.5%	?	33.5%
COc1cc(C2Nc3ccccc3C(=O)N2Cc2ccccc2)ccc1OCc1ccccc1 (centres undefined)	?	.	?	.	-20.0%	?	.	.	.	.
CSc1cccc(NC(=O)C2CCN(c3nc4ccccc4[nH]3)CC2)c1	?	.	?	0.0%	-35.2%	?	.	.	.	.
CCc1nc2ccc(C(=O)NCc3cccs3)cn2c1N(CC)Cc1cccc(Br)c1	11.6µM*	-54.2*	11.2µM*	.	-27.1%	20.6µM*	18.4µM*	?	?	53.5%
COc1ccc(OC)c2sc(NC(=O)CCS(=O)(=O)c3ccccc3)nc12	4.61µM*	-21.3	?	.	21.4%	5.17µM*	2.31µM*	16.4µM*	4.61µM*	-2.9%
O=C(CCS(=O)(=O)c1ccccc1)Nc1nc2ccc(F)cc2s1	13µM*	7.3	3.55µM*	-12.1%	-21.2%	11.6µM*	1.16µM*	-27.3%	10.3µM*	31.5%
COc1ccc(CNC(=O)CCC2N=C3c4ccccc4N=C(SCc4ccccc4F)N3C2=O)cc1 (centres undefined)	?	.	-2.7%	-1.5%	-16.2%	?	.	.	.	.
O=[N+]([O-])c1cccc(S(=O)(=O)Nc2nc3ccccc3nc2Nc2cccc(S(=O)(=O)N3CCCCC3)c2)c1	?	-20.6	4.47µM*	5.7%	-31.6%	?	3.26µM*	6.51µM*	2.91µM*	0.9%
c1ccc(Nc2nc(-c3ccncc3)nc3ccccc23)cc1	-19.1%	4.7	7.8%	-0.6%	-1.6%	-2.3%	-26.4%	-27.7%	-20.3%	1.7%
COc1ccccc1CN1CCC2(CCC(CNC(=O)c3ccccc3N(C)C)O2)CC1 (centres undefined)	?	.	.	.	.	-12.1%[9.04 µM]	.	.	.	.
COc1ccc(Nc2c(-c3ccc(C)o3)nc3ccccn23)cc1	?	.	.	8.9%	.	?	.	.	.	.
Cc1ccc(Nc2nc(-c3ccncc3)nc3ccccc23)cc1	?	.	7.6%	2.9%	-12.2%	10.1%	5.1%	?	-8.9%	22.2%
CCCCNC(=O)O[C@H]1C[C@@H]2CCN3C(=O)CCC[C@H]([C@H]1Cc1ccccc1)[C@H]23	?	-0.3	-28.5%	.	-18.4%	-0.1%	.	.	.	.
C=CCN1C(=O)C(O)(CC(=O)c2ccc(N)cc2)c2ccccc21 (centres undefined)	?	-9.4	10.3%	1.2%	9.1%	?	.	.	.	.
COC(=O)c1ccc2nc(-c3ccco3)c(Cc3cccc(F)c3)n2c1	18.4µM*	28.0	14.1µM*	.	-19.2%	16.4µM*	20.6µM*	-12.2%	?	25.0%
COc1ccc(N2CCN(C(=O)Cn3nc(Cc4cccnc4)c4ccccc4c3=O)CC2)cc1	?	.	?	1.3%	-12.5%	-28.3%	.	.	.	.
O=[N+]([O-])c1ccc(N2CCN(Cc3ccccc3)CC2)c2c1no[n+]2[O-]	0.259µM*	-86.5*	3.16µM*	.	3.55µM*	0.164µM*	?	4.11µM*	5.17µM*	?
CCOc1ccc(Cl)cc1-c1cc(C(=O)NCc2cc(C(F)(F)F)cc(C(F)(F)F)c2)[nH]n1	?	0.0	15.8µM*	.	-22.3%	23.1µM*	16.4µM*	?	?	21.3%
COc1ccc(CCN2C(=O)c3cccnc3C2=O)cc1OC	6.1%	-2.4	0.2%	-2.9%	-72.8%	-0.2%	.	.	.	.
CCOC(=O)c1ccc(-n2cnc3c(c2=N)C(c2cccc(OC)c2)c2c(ccc4ccccc24)O3)cc1 (centres undefined)	.	.	.	2.6%	.	.	.	.	.	.
COc1ccccc1NS(=O)(=O)c1cccc(NC(=O)Nc2ccccc2)c1	14.6µM*	-79.1*	10µM*	4.2%	-25.4%	?	?	?	?	57.2%
Cc1ccc(NC(=O)COC(=O)C2(c3ccc(Cl)cc3)CCCC2)cc1	23.1µM*	?	10µM*	-8.1%	-41.3%	23.1µM*	?	?	?	29.4%
COc1cc(/C=N/NC(=O)c2cncc(Br)c2)cc([N+](=O)[O-])c1O	?	55.8	5.5%	11.0%	-5.8%	?	.	.	.	.
CC(=O)c1ccc(Nc2nc(-c3ccccc3)nc3ccccc23)cc1	20.6µM*	-60.0*	-6.3%	.	-22.1%	?	-11.1%	-9.9%	-6.0%	-17.7%
O=S(=O)(NC1CCCC1)c1ccc(S(=O)(=O)N2CCc3ccccc32)cc1	16.4µM*	0.8	?	-0.2%	3.6%	16.4µM*	9.2µM*	-17.8%	-2.4%	-11.0%

High-throughput results (PubChem BioAssay)
